# Screening results as filed in PubChem BioAssay.
# Rows were chosen to be rich in hits. Some 12% of all compounds tested hit in one or more screens of this group.
# G9a block = qHTS Assay for Inhibitors of Histone Lysine Methyltransferase G9a. Histone-lysine N-methyltransferase EHMT2 (Homo sapiens), Q96KQ7. G9a H3K9 monomethylation, AlphaScreen, 2 h. Potency, µM (series often up to 102 µM), for inactives: at the highest dose activity, negative = inhibition, hits mostly inhibitors. 350,000 tested, 8.8% active. AID 504332, 2011; further: potency means the concentration at half of the fitted maximal effect; on the % scale 0 is the no-effect control and ±100 the full control effect; nearly all actives have a fitted effect of over 75% in size
# Target sequence (Q96KQ7 913-1193 limits assumed): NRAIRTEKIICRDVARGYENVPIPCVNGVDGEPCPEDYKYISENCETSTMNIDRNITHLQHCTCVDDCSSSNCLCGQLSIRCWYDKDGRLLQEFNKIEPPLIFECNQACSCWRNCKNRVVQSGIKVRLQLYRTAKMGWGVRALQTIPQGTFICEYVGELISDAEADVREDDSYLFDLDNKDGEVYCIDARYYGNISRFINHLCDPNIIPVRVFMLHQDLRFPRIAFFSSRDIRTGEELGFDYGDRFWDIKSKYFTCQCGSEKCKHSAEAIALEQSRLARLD
#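 Methyltransferase reactions run at room temperature for 2 h (20 nM enzyme, 500 nM biotin-H3K9 peptide, 20 uM SAM) after a 15 min compound preincubation; product detected by AlphaScreen beads and anti-H3K9me1 antibody.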
# PLK1 PBD block = qHTS for Inhibitors of PLK1-PDB (polo-like kinase 1 - polo-box domain): Primary Screen. Plk1 PBD binding of FITC phosphopeptide, fluorescence polarization. Potency, µM, inactives show max response, negative = inhibition, usual class: inhibitors. 360,000 tested, 2.8% active; further: potency means the concentration at half of the fitted maximal effect; series mostly up to about 57 µM; on the % scale 0 is the no-effect control and ±100 the full control effect; nearly all actives have a fitted effect of over 65% in size
# PI5P4K alpha inh = qHTS for Inhibitors of phosphatidylinositol 5-phosphate 4-kinase (PI5P4K). PI5P4Kalpha enzyme, ADP-Glo luminescence, 60 min; hits give low values. max response, %. 330,000 tested, 1.2% active; active means max response of -50% or lower; inconclusive means between -30% and -50%; inactive means -30% or higher; further: value at the top dose of about 77 µM; on the % scale 0 is the no-effect control and ±100 the full control effect
# Target sequence (P48426 whole entry, looked up): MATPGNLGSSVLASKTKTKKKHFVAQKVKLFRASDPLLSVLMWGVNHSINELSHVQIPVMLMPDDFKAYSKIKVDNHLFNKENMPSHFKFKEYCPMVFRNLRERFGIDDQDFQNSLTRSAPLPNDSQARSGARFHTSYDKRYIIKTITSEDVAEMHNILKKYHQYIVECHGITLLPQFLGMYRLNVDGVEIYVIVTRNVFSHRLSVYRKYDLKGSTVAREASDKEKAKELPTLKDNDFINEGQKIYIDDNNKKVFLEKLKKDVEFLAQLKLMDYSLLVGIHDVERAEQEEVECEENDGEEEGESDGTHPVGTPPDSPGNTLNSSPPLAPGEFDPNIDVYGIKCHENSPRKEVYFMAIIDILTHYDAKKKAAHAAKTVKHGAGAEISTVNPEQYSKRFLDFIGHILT
#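 Single end-point luminescence (ADP-Glo) quantified ADP from PI5P4Kalpha turnover; ATP 5 microM final, 1 h at RT, 0.1% CHAPS and 0.28 mM EGTA in HEPES pH 7.4.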
# BAZ2B inh = qHTS Assay for Inhibitors of BAZ2B; Bromodomain adjacent to zinc finger domain protein 2B (Homo sapiens), Q9UIF8; AlphaScreen BAZ2B-H3K14Ac peptide displacement; Potency, µM (doses to about 114 µM), inactives show at the top dose activity change, negative = inhibition, usual class: inhibitors; 360,000 tested, 4.4% active; further: potency means the concentration at half of the fitted maximal effect; on the % scale 0 is the no-effect control and ±100 the full control effect; nearly all actives have a fitted effect of over 60% in size
#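 Inhibition is scored as reduced AlphaScreen emission. The BAZ2B/b-H3(5-23)K14Ac complex (50 nM each) in PBS pH 7.4, 0.01% Tween-20 meets compound (up to 110 uM) for 30 min at RT before bead addition.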
# JMJD2A Tudor = qHTS Assay for Inhibitors of JMJD2A-Tudor Domain; AlphaScreen JMJD2A-Tudor / H3K4me3 peptide binding; 390,000 tested, 4.4% active; Potency, µM (series often up to 114 µM), for the others: at the top dose activity change, negative = inhibition, most hits filed as inhibitors; Lysine-specific demethylase 4A (Homo sapiens), O75164; further: potency means the concentration at half of the fitted maximal effect; on the % scale 0 is the no-effect control and ±100 the full control effect; nearly all actives have a fitted effect of over 50% in size
# HP1b binding inh = HTS for Inhibitors of HP1-beta Chromodomain Interactions with Methylated Histone Tails; AlphaScreen HP1-beta / biotin-H3K9me3 peptide binding; Potency, µM (highest dose often 114 µM), inactives show top-dose activity change, negative = inhibition, actives largely listed as inhibitors; 390,000 tested, 0.56% active; further: potency means the concentration at half of the fitted maximal effect; nearly all actives have a fitted effect of over 70% in size
#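 Compound inhibition of the preformed complex between 50 nM HP1-beta and 50 nM biotinylated H3K9me3 peptide was read by AlphaScreen. Buffer was PBS pH 7.4 with 0.01% Tween-20. Incubations ran 30 min at room temperature, with 10 ug/mL donor/acceptor beads.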
# The depositor's hits bear a star; ? = inconclusive; · = no result given; ! = a repeat was not active; [ ] = remark or other dose. Unless noted, the call rests on the fitted dose curve; in most records, active means well fitted curve in the direction sought with a large enough effect; inconclusive means small, poorly fitted or top-dose-only effect, or another doubt; inactive means no such curve, though single readings can be large; an effect the other way counts as inactive or inconclusive.
SMILES,G9a block,PLK1 PBD block,PI5P4K alpha inh,BAZ2B inh,JMJD2A Tudor,HP1b binding inh
CCOC(=O)CSc1nc2cc3c(cc2c(=O)n1CCCCCC(=O)NCc1ccc(OC)cc1)OCO3,7%[59 µM],·,·,-1%,-14%,8%
CCCCCCCC/C=C\CCCCCCCCOC[C@H](COP(=O)([O-])OCC[N+](C)(C)C)OC(C)=O,29%[59 µM],·,·,·,·,·
N#C/C(=C\c1c[nH]c2ccccc12)C(=O)NC1CC1,·,-4%,5,-8%,-8%,16%
O=C(N/N=C/c1cccc2ccccc12)c1cccs1,48%,-1%,-18,10%,-23%,18%
CC(OC(=O)CCN1C(=O)c2cccc([N+](=O)[O-])c2C1=O)C(=O)Nc1cc(Cl)cc(Cl)c1 (stereo unspecified),25µM*,-2%,-3,-34%,-23%,4%
C=CCc1cccc2cc(C(=O)NCCOC)c(=O)oc12,18%,7%,-1,-14%,-10%,1%
CC1=CC(C)(C)NC(=S)N1C(C)c1ccccc1 (stereo unspecified),23%[2.33 µM],-5%,-2,?,-31%,18%
Cc1nc(Nc2ccc(C(=O)O)cc2)nc(Nc2ccc(C(=O)O)cc2)c1[N+](=O)[O-],45µM*,-29%,-56*,-39%,-27%,45%
CCC(=O)Nc1ccc(Nc2ccccc2)cc1,50µM*,-6%,-1,-34%,-24%,15%
COC(=O)C1=C(C)Nc2ccc(C)cc2S1,40µM*,?,-3,40µM*,79µM*,?
O=C(CCN1C(=O)c2ccccc2C1=O)N1CCN(Cc2ccc(Cl)cc2Cl)CC1,40µM*,-8%,·,4%,-19%,14%
CN(Cc1ccccc1)C(=O)COC(=O)CN1C(=O)c2ccccc2C1=O,·,-3%,-2,·,-17%,19%
O=S(=O)(c1cccc2nsnc12)N1CCc2ccccc21,?,-2%,·,71µM*,?,-14%
CCCn1c2ccccc2c2cnn(CC(=O)N3CCN(c4ccccc4)CC3)c(=O)c21,-28%[59 µM],·,·,-13%,-22%,7%
Cc1[nH]n(-c2ccccc2)c(=O)c1/C=N/O,·,-18%,·,50µM*,79µM*,8%
O=C(CSc1nnc(CNc2cccc(Cl)c2)o1)OC1CCCCC1,37%[59 µM],-7%,·,15%,23%,45%
CCOC(=O)C1CCN(C(c2ccccc2)c2c(O)cc(C)n(Cc3ccco3)c2=O)CC1 (stereo unspecified),-49%[59 µM],·,·,-19%,-11%,40%[57 µM]
CN(C)S(=O)(=O)c1cccc(NC(=O)c2ccc(S(=O)(=O)N3CCCCC3)cc2)c1,?,-1%,14,7%,89µM*,19%
COc1ccccc1NC(=O)CSc1nccn1Cc1ccccc1,-7%,-5%,7,?,-25%,-4%
O=C(CSc1nnc2ccccn12)NNC(=O)c1ccccc1F,·,8%,7,·,-5%,11%
COc1cc(C(Nc2ccc3c(c2)OCO3)C(=O)NC2CCCCC2)cc(OC)c1OC (stereo unspecified),2.8µM*,-13%,-10,40µM*,?,-31%
COC(Cc1nnc(SC)n1-c1ccc(Cl)cc1)OC,14%,-5%,·,5%,-16%,4%
Cc1ccccc1N=CC1=C(O)c2ccccc2C1=O,45µM*,-4%,-27,-37%,-35%,-18%
COc1cccc(-c2cnc(C(O)c3ccc(Cl)cc3)[nH]2)c1 (stereo unspecified),·,0%,0,·,·,·
CC(c1n[nH]c(=S)n1-c1ccc(Cl)cc1)N(C)C (stereo unspecified),8.9µM*,-11%,-7,-11%,7.9µM*,-19%
SMILES,G9a block,PLK1 PBD block,PI5P4K alpha inh,BAZ2B inh,JMJD2A Tudor,HP1b binding inh
COc1ccc(C(=O)N/N=C/c2ccc(OC)c(COc3ccc(F)cc3)c2)cc1,·,-7%,-5,-27%,-10%,8%
COC(=O)c1ccc(Cl)c(NC(=O)c2cccc([N+](=O)[O-])c2C)c1,-3%,-18%,-7,0%,-16%,28%
Nc1[nH]n(-c2ccccc2)c(=O)c1N=Nc1ccccc1[N+](=O)[O-],-11%,-8%,·,-25%,-21%,0%
COC(=O)c1cc(O)c(O)c(O)c1,40µM*,1%,-5,79µM*,20µM*,?
Cc1ccc(SCCC(=O)NC(C)C)cc1,6%[59 µM],0%,·,2%,5%,38%
O=C1NC(=S)S/C1=C\c1coc2ccccc2c1=O,50µM*,?,-73*,?,?,33%
COc1cc(C(=O)N(CCCN(C)C)c2nc3c(OC)cccc3s2)cc(OC)c1OC,-9%[59 µM],·,·,-12%,-26%,12%
O=C1C2C(c3ccccc3)CC=CC2C(c2cccc([N+](=O)[O-])c2)N1Cc1ccccc1 (stereo unspecified),·,·,·,·,-32%,10%
COc1cc2c(cc1OC)CN(Cc1ccc(C)cc1)CC2,·,-5%,-6,-8%,-15%,26%
O=C(Nc1cc(Cl)c(Cl)cc1Cl)c1cccnc1,·,3%,-1,3%,-8%,25%
COc1cccc(CNC(=O)c2cccc(NC(=O)c3nsc4ccccc34)c2)c1,1%[59 µM],·,·,8%,-13%,17%[57 µM]
CC(=O)c1c(CC(=O)O)[nH]n(-c2nc3ccccc3s2)c1=O,?,-22%,·,-9%,79µM*,-4%
CCc1ccc(NC(=O)CCc2nnc3ccc(N4CCCC4)nn23)cc1,46%,6%,-1,-21%,-1%,43%
CN(C(=O)c1ccncc1)c1nnc(-c2ccccn2)s1,-4%[12.7 µM],-6%,6,56µM*,-28%,16%
CCn1cc(C(=O)O)c(=O)c2cc(F)c(N3CCNC(C)C3)c(F)c21 (stereo unspecified),11µM*!,·,·,·,·,·
CCCCNC(=S)NCc1ccc2[nH]c(C)cc2c1,?,3%,-1,?,?,-19%
CCOc1ccc(-c2c(C#N)c(N)nc3sc(C(=O)c4ccccc4)c(N)c23)cc1,4%[59 µM],?,-9,0%,15%,112%
COc1cc(Br)c(C(=O)c2nccc3cc(OC)c(OC)cc23)cc1OC,-19%,6µM*,-7,?,45µM*,2%
